About 410 targets per protein were measured; listed, in parts, are those with the strongest signals and a random draw of the rest.
Assays:
Assay in all cases: glycan array binding signal (z-score within array); higher = stronger binding
Conditions in all cases: glycan notation: IUPAC condensed, linker removed
[1] = molecular target: Fuc(a1-2)Gal(b1-3)GlcNAc(b1-2)Man(a1-3)[Fuc(a1-2)Gal(b1-3)GlcNAc(b1-2)Man(a1-6)]Man(b1-4)GlcNAc(b1-4)GlcNAc
Outline: (§1)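 Columns mapping to the same glycan were averaged after glycan names were converted to IUPAC-condensed notation. The data come from 3228 arrays in the Consortium for Functional Glycomics database, limited to those with an available protein sequence. Binding is reported as a within-array Z-score averaged across arrays of one protein sequence and across linkers.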

[2] = molecular target: Fuc(a1-2)Gal(b1-3)GlcNAc(b1-3)Gal(b1-4)Glc
Outline: as §1

Fuc(a1-2)Gal(b1-4)GlcNAc = molecular target: Fuc(a1-2)Gal(b1-4)GlcNAc
Outline: as §1

[3] = molecular target: Fuc(a1-2)Gal(b1-4)GlcNAc(b1-2)[Fuc(a1-2)Gal(b1-4)GlcNAc(b1-4)]Man(a1-3)[Fuc(a1-2)Gal(b1-4)GlcNAc(b1-2)Man(a1-6)]Man(b1-4)GlcNAc(b1-4)GlcNAc
Outline: as §1

[4] = molecular target: Fuc(a1-2)Gal6S(b1-3)GlcNAc
Outline: as §1

Fuc(a1-2)[Gal(a1-3)]Gal = molecular target: Fuc(a1-2)[Gal(a1-3)]Gal
Outline: as §1

[5] = molecular target: Fuc(a1-2)[Gal(a1-3)]Gal(b1-3)GalNAc
Outline: as §1

[6] = molecular target: Fuc(a1-2)[Gal(a1-3)]Gal(b1-4)GlcNAc(b1-2)Man(a1-3)[Fuc(a1-2)[Gal(a1-3)]Gal(b1-4)GlcNAc(b1-2)Man(a1-6)]Man(b1-4)GlcNAc(b1-4)[Fuc(a1-6)]GlcNAc
Outline: as §1

[7] = molecular target: Fuc(a1-2)[Gal(a1-3)]Gal(b1-4)GlcNAc(b1-6)GalNAc
Outline: as §1

[8] = molecular target: Fuc(a1-2)[Gal(a1-3)]Gal(b1-4)[Fuc(a1-3)]Glc
Outline: as §1

[9] = molecular target: Fuc(a1-2)[Gal(a1-3)]Gal(b1-4)[Fuc(a1-3)]GlcNAc(b1-3)GalNAc
Outline: as §1

[10] = molecular target: Fuc(a1-2)[GalNAc(a1-3)]Gal(b1-3)GlcNAc
Outline: as §1

[11] = molecular target: Fuc(a1-3)[Gal(b1-4)]GlcNAc(b1-2)Man
Outline: as §1

[12] = molecular target: Fuc(a1-3)[Gal(b1-4)]GlcNAc(b1-3)Gal(b1-3)[Fuc(a1-4)]GlcNAc
Outline: as §1

[13] = molecular target: Fuc(a1-3)[Gal(b1-4)]GlcNAc(b1-3)GalNAc
Outline: as §1

[14] = molecular target: Fuc(a1-3)[GalNAc(b1-4)]GlcNAc
Outline: as §1

[15] = molecular target: Gal(a1-3)Gal(b1-3)GlcNAc(b1-3)GalNAc
Outline: as §1

[16] = molecular target: Gal(a1-3)Gal(b1-4)GlcNAc(b1-2)Man(a1-3)[Gal(a1-3)Gal(b1-4)GlcNAc(b1-2)Man(a1-6)]Man(b1-4)GlcNAc(b1-4)GlcNAc
Outline: as §1

Gal(a1-3)GalNAc = molecular target: Gal(a1-3)GalNAc
Outline: as §1

Gal(a1-4)Gal(b1-4)Glc = molecular target: Gal(a1-4)Gal(b1-4)Glc
Outline: as §1

Gal(b1-2)Gal = molecular target: Gal(b1-2)Gal
Outline: as §1

Gal(b1-3)Gal(b1-4)GlcNAc = molecular target: Gal(b1-3)Gal(b1-4)GlcNAc
Outline: as §1

[17] = molecular target: Gal(b1-3)GalNAc(a1-3)[Fuc(a1-2)]Gal(b1-4)Glc
Outline: as §1

Gal(b1-3)GlcNAc(b1-2)Man = molecular target: Gal(b1-3)GlcNAc(b1-2)Man
Outline: as §1

[18] = molecular target: Gal(b1-3)GlcNAc(b1-3)Gal(b1-4)GlcNAc(b1-3)Gal(b1-4)GlcNAc(b1-2)[Gal(b1-3)GlcNAc(b1-3)Gal(b1-4)GlcNAc(b1-3)Gal(b1-4)GlcNAc(b1-6)]Man(a1-6)[Gal(b1-3)GlcNAc(b1-3)Gal(b1-4)GlcNAc(b1-3)Gal(b1-4)GlcNAc(b1-2)Man(a1-3)]Man(b1-4)GlcNAc(b1-4)[Fuc(a1-6)]GlcNAc
Outline: as §1

[19] = molecular target: Gal(b1-3)[Neu5Ac(a2-6)]GlcNAc(b1-6)Gal(b1-4)Glc
Outline: as §1

Gal(b1-4)GlcNAc(b1-2)Man = molecular target: Gal(b1-4)GlcNAc(b1-2)Man
Outline: as §1

[20] = molecular target: Gal(b1-4)GlcNAc(b1-2)[Gal(b1-4)GlcNAc(b1-4)]Man(a1-3)[GlcNAc(b1-4)][Gal(b1-4)GlcNAc(b1-2)Man(a1-6)]Man(b1-4)GlcNAc(b1-4)GlcNAc
Outline: as §1

[21] = molecular target: Gal(b1-4)GlcNAc(b1-3)Gal(b1-4)GlcNAc(b1-2)[Gal(b1-4)GlcNAc(b1-3)Gal(b1-4)GlcNAc(b1-6)]Man(a1-6)[Gal(b1-4)GlcNAc(b1-3)Gal(b1-4)GlcNAc(b1-2)Man(a1-3)]Man(b1-4)GlcNAc(b1-4)[Fuc(a1-6)]GlcNAc
Outline: as §1

[22] = molecular target: Gal(b1-4)GlcNAc(b1-3)Gal(b1-4)GlcNAc(b1-3)Gal(b1-4)GlcNAc(b1-2)Man(a1-3)[Gal(b1-4)GlcNAc(b1-3)Gal(b1-4)GlcNAc(b1-3)Gal(b1-4)GlcNAc(b1-2)Man(a1-6)]Man(b1-4)GlcNAc(b1-4)GlcNAc
Outline: as §1

B1: Gal 1 (Mus musculus), P16045 (protein)
chain: MACGLVASNLNLKPGECLKVRGEVASDAKSFVLNLGKDSNNLCLHFNPRFNAHGDANTIVCNTKEDGTWGTEHREPAFPFQPGSITEVCITFDQADLTIKLPDGHEFKFPNRLNMEAINYMAADGDFKIKCVAFE
**Q.** With B1 as the binder, how does the “glycan array binding signal (z-score)” value [1] read?
**A.** 0.069

**Q.** What about the “glycan array binding signal (z-score)” value [2] of the same binder?
**A.** -0.229

**Q.** And the “glycan array binding signal (z-score)” value (Fuc(a1-2)Gal(b1-4)GlcNAc)?
**A.** -0.279

**Q.** And the “glycan array binding signal (z-score)” value [3]?
**A.** 0.547

**Q.** And the “glycan array binding signal (z-score)” value [4]?
**A.** -0.468

**Q.** And the “glycan array binding signal (z-score)” value (Fuc(a1-2)[Gal(a1-3)]Gal)?
**A.** -0.365

**Q.** And the “glycan array binding signal (z-score)” value [5]?
**A.** -0.363

**Q.** And the “glycan array binding signal (z-score)” value [6]?
**A.** 0.008

**Q.** And the “glycan array binding signal (z-score)” value [7]?
**A.** -0.106

**Q.** And the “glycan array binding signal (z-score)” value [8]?
**A.** -0.455

**Q.** What about the “glycan array binding signal (z-score)” value [9] of the same binder?
**A.** -0.325

**Q.** What about the “glycan array binding signal (z-score)” value [10] of the same binder?
**A.** -0.394

**Q.** What about the “glycan array binding signal (z-score)” value [11] of the same binder?
**A.** -0.075

**Q.** What about the “glycan array binding signal (z-score)” value [12] of the same binder?
**A.** -0.064

**Q.** What about the “glycan array binding signal (z-score)” value [13] of the same binder?
**A.** -0.264

**Q.** And the “glycan array binding signal (z-score)” value [14]?
**A.** -0.277

**Q.** And the “glycan array binding signal (z-score)” value [15]?
**A.** -0.23

**Q.** What about the “glycan array binding signal (z-score)” value [16] of the same binder?
**A.** 4.96

**Q.** What about the “glycan array binding signal (z-score)” value (Gal(a1-3)GalNAc) of the same binder?
**A.** -0.186

**Q.** What about the “glycan array binding signal (z-score)” value (Gal(a1-4)Gal(b1-4)Glc) of the same binder?
**A.** -0.376

**Q.** And the “glycan array binding signal (z-score)” value (Gal(b1-2)Gal)?
**A.** 0.468

**Q.** And the “glycan array binding signal (z-score)” value (Gal(b1-3)Gal(b1-4)GlcNAc)?
**A.** -0.195

**Q.** And the “glycan array binding signal (z-score)” value [17]?
**A.** -0.41

**Q.** And the “glycan array binding signal (z-score)” value (Gal(b1-3)GlcNAc(b1-2)Man)?
**A.** -0.113

**Q.** What about the “glycan array binding signal (z-score)” value [18] of the same binder?
**A.** 2.97

**Q.** What about the “glycan array binding signal (z-score)” value [19] of the same binder?
**A.** -0.078

**Q.** What about the “glycan array binding signal (z-score)” value (Gal(b1-4)GlcNAc(b1-2)Man) of the same binder?
**A.** -0.253

**Q.** What about the “glycan array binding signal (z-score)” value [20] of the same binder?
**A.** 0.891

**Q.** What about the “glycan array binding signal (z-score)” value [21] of the same binder?
**A.** 3.02

**Q.** And the “glycan array binding signal (z-score)” value [22]?
**A.** 2.85

— the supplement of paper PMC8728848
